Records with an inconclusive call do not appear. A number with no mark means an inactive call. The source made the active and inactive calls. Calls come from the whole dose curve; as a rule, active = well fitted curve in the direction sought with a large enough effect; inconclusive = small, poorly fitted or top-dose-only effect, or another doubt; inactive = no such curve, though single readings can be large; an effect the other way counts as inactive or inconclusive.

Assay [1] deals with Aldehyde dehydrogenase, mitochondrial (Homo sapiens) (UniProt P05091). Nature of the assay: qHTS for Inhibitors of the Aldehyde Dehydrogenase Family (ALDH2) Primary screen (AID 2061308).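 For activity change, negative = inhibition: plate controls were vehicle for no effect and reference inhibitor for full effect.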 Note: nearly all actives have a fitted effect of over 55% in size. Note: potency is the fitted concentration of half-maximal effect. A general note: In qHTS, concentration-response curves come from the screen itself.
In assay [2] the target is Retinaldehyde dehydrogenase 3 (Homo sapiens) (UniProt P47895). The assay can be described thus: qHTS for Inhibitors of the Aldehyde Dehydrogenase Family (ALDH1A3) Validation screen (AID 2061312). For activity change, negative = inhibition: % is set by controls: 0 for no effect and ±100 for the full control effect. Note: nearly all actives have a fitted effect of over 45% in size. Note: potency is the fitted concentration of half-maximal effect.
Assay [3] has the same target. Nature of the assay: qHTS for Inhibitors of the Aldehyde Dehydrogenase Family (ALDH1A3) Primary screen (AID 2061315).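 Note: plate controls were DMSO vehicle for no effect and reference inhibitor for full effect.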
Assay [4] has the same target. Nature of the assay: qHTS for Inhibitors of the Aldehyde Dehydrogenase Family (ALDH1A3) Confirmatory screens (AID 2061311). Note: potency is the fitted concentration of half-maximal effect; nearly all actives have a fitted effect of over 60% in size.
In assay [5] the target is Aldehyde dehydrogenase 1A1 (Homo sapiens) (UniProt P00352). Nature of the assay: qHTS for Inhibitors of the Aldehyde Dehydrogenase Family (ALDH1A1) Confirmatory screens (AID 2061316). Note: potency is the fitted concentration of half-maximal effect; nearly all actives have a fitted effect of over 65% in size.
In assay [6] the target is Retinal dehydrogenase 2 (Homo sapiens) (UniProt O94788). Nature of the assay: qHTS for Inhibitors of the Aldehyde Dehydrogenase Family (ALDH1A2) Confirmation screens (AID 2061314). Note: potency is the fitted concentration of half-maximal effect; nearly all actives have a fitted effect of over 65% in size.

Regarding `COC(=O)C1=COC(O[C@@H]2O[C@H](CO)[C@@H](O)[C@H](O)[C@H]2O)/C(=C\COC(=O)c2ccc(OC3OC(CO)C(O)C(O)C3O)c(OC)c2)C1CC(=O)OCCc1ccc(O)cc1` (stereo partly specified), the Potency entry in assay [1] was “inactive”.

With `COc1ccc2cc(-c3cc(-c4cc(Cl)cc(Cl)c4)nn3C(C)c3ccc(C(=O)NCCC(=O)O)cc3)ccc2c1` (stereo unspecified), the Potency result in assay [1], in assay [2] and in assay [3] was “inactive” each time.

On to `COc1ccc(CC2C(=O)NC(C)C(=O)N(C)C3Cc4ccc(cc4)Oc4cc(ccc4OC4OC(CO)C(O)C(O)C4O)CC(C(=O)NC(C)C(=O)NC(C)C(=O)N2C)N(C)C3=O)cc1` (stereo unspecified), for which the Potency result in assay [1] was “inactive”. For the same compound, the Potency in assay [4] was 4.78 µM (active).

In the case of `O=C(O)c1ccccc1NC(=O)N1CCC(c2ccccc2C(F)(F)F)CC1`, the Potency entry in assay [1], in assay [2] and in assay [3] was “inactive” throughout.

As to `Cc1cc(-c2nc(-c3ccc(OC(F)(F)F)cc3)no2)nn1Cc1ccnc(N2CCN(C3CC3)CC2)c1`, the Potency result in assay [1], in assay [2] and in assay [3] was “inactive” throughout.

In the case of `Cc1cc(-c2nncc3c(C(C)(C)C)c(OCc4ncnn4C)nn23)no1`, the Potency result in assay [1], in assay [2] and in assay [3] was “inactive” throughout.

For the compound `CCNC(=O)C1CC(F)(c2ccc(CN3CCCC3)c(F)c2)C1` (stereo unspecified), the Potency result in assay [1], in assay [2] and in assay [3] was “inactive” each time.

With `CC(C)(C)c1ccc(S(=O)(=O)NCc2ccc(C(=O)Nc3cccnc3)cc2)cc1`, the Potency entry in assay [1], in assay [2] and in assay [3] was “inactive” throughout.

Consider `CC(C)Nc1nc(Nc2ccccc2)nc(-c2ccccc2)n1`, for which the Potency result in assay [1], in assay [2] and in assay [3] was “inactive” throughout.

Take `C[C@]12CC[C@@H]3c4ccc(O)cc4CC[C@H]3[C@@H]1CC[C@@H]2OC(=O)CCC1CCCC1`: the Potency result in assay [1], in assay [2] and in assay [3] was “inactive” throughout.

Consider `CCN(CC)CCCS(=O)(=O)N[C@H](CCc1ccccc1)c1nc(Cc2ccc(Br)cc2)no1`, for which the Potency result in assay [1], in assay [2] and in assay [3] was “inactive” each time.

On to `CC(C)CCNC(=O)c1ccc2c(c1)nc(Nc1n[nH]c3ccc(-c4ccccc4OC(F)(F)F)cc13)n2C1CCC(O)CC1` (stereo unspecified), for which the Potency result in assay [1], in assay [2] and in assay [3] was “inactive” each time.

Regarding `COc1cc(-c2cn(C3CCc4c(F)cccc4N(CC(F)(F)F)C3=O)nn2)ccc1-n1cnc(C)c1` (stereo unspecified), the Potency result in assay [1], in assay [2] and in assay [3] was “inactive” in each case.

On to `Cc1cc(N=Nc2ccc(S(=O)(=O)Nc3ccccn3)cc2)c(N)cc1O`, for which the Potency result in assay [1] is “inactive”. The Potency in assay [4] and in assay [5] was 11.3 µM (active) in each case.

On to `O=C(C(Cc1cccc(C(F)(F)F)c1)NS(=O)(=O)c1cc(F)c2c(c1)CCNC2)N1CCCC1` (stereo unspecified), for which the Potency result in assay [1], in assay [2] and in assay [3] was “inactive” each time.

For `CO/N=C(/C(=O)N[C@@H]1C(=O)N2C(C(=O)O)=C(CSC(=O)c3ccco3)CS[C@H]12)c1csc(N)n1`, the Potency in assay [1] is 17.8 µM (active); in assay [4], 7.12 µM (active); in assay [6], 28.3 µM (active); in assay [5] it was 5.65 µM (active). Further, in assay [3], the Potency result was “inactive”.

For `C(#Cc1cccc(CN2CCOCC2)c1)CCN1CCCCC1`, the Potency entry in assay [1] and in assay [3] was “inactive” throughout. Also, the Potency in assay [2] is 20 µM (active).

As for `CN(C)CCCOc1nn(Cc2ccccc2)c2ccccc12`, the Potency result in assay [1], in assay [2] and in assay [3] was “inactive” in each case.

As for `CN(C)C(=O)NC1CCC(CCN2CCN(c3cccc(Cl)c3Cl)CC2)CC1` (stereo unspecified), the activity change, negative = inhibition is 8.14% [at 11.2 µM] in assay [1], 7.05% [at 20.1 µM] in assay [2] and -11.6% [at 11.2 µM] in assay [3].

The values above are taken from PubChem BioAssay (NCATS).
